# Measurements from PubChem BioAssay AID1063 (University of Pittsburgh Molecular Library Screening Center, 2008).
# Hit rate of the full screen: of about 200,000 compounds, about 18,000 (9%) were called active. This is one part of a sample in which actives are shown more often than they occur. Unmarked numbers belong to inactive results. Cut-off read from the data, not from the text of the source: active = inhibition above about 50%; inactive = the rest.
# Assay: antileishmanial activity against promastigotes – primary screen (AID 1063);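 note: promastigotes grown with compound for 44 hours at 28 °C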
# Conditions: Leishmania major promastigotes, resazurin fluorescence viability; at 10 µM; stronger effect = higher value
row,SMILES,inhibition
1,COc1cccc(/C=C/c2ccc3ccccc3n2)c1OC(C)=O,75.8% (active)
2,CCOC(=O)CSc1nnc(-c2ccc([N+](=O)[O-])cc2)o1,-7%
3,CCCC(C(=O)NCc1ccco1)N(C(=O)CNS(=O)(=O)c1ccccc1)C1CCCC1 (stereo unspecified),60% (active)
4,Cc1ccc(C2NC(C(=O)O)CS2)cc1 (stereo unspecified),-9.29%
5,CCOC(=O)C1=C(CN2CCc3ccccc32)NC(=O)NC1c1cccc([N+](=O)[O-])c1 (stereo unspecified),82.8% (active)
6,C=CCn1c(=NC(=O)c2cccs2)sc2cc(NC(C)=O)ccc21,9.06%
7,CCC(=O)Nc1ccc(Nc2nc(Cl)nc(Nc3ccc(NC(=O)CC)cc3)n2)cc1,-6.56%
8,CCOC(=O)c1ccccc1NS(=O)(=O)c1ccc(OC)cc1,2.32%
9,COc1ccc(-c2[nH]ncc2CN(C)Cc2cccnc2)c(F)c1,5.13%
10,COc1cc(/C=N/NC(=O)c2ccccc2)ccc1OS(=O)(=O)c1ccccc1,1.2%
11,O=C(ON=C1CCN(S(=O)(=O)c2ccccc2)CC1)c1ccc(Cl)cc1,-6.64%
12,COCCN(CCOC)S(=O)(=O)c1ccc(/C(O)=C(\C#N)c2nc3ccccc3[nH]2)cc1,1.17%
13,CN1C(=O)/C(=C/c2ccc(C(=O)NC3CCCC3)cc2)Oc2ccccc21,-4.09%
14,CCOC(=O)N/N=C/c1cccnc1,1.46%
15,O=C(NNC(=S)Nc1ccccc1)c1cccc(S(=O)(=O)N2CCOCC2)c1,-4.58%
16,Cc1cccc(-n2c(C)cc(/C=N/NC(N)=S)c2C)c1,79.6% (active)
17,O=C(CNCc1ccco1)Nc1cc(S(=O)(=O)N2CCOCC2)ccc1N1CCCC1,-1.86%
18,COCc1c(N)c(C)nc(Cl)c1C#N,3.91%
19,COc1cccc(OCCOc2cccc(/C=N/n3cnnc3)c2)c1,3.61%
20,CC(=O)N1CCN(S(=O)(=O)c2c(F)cc(F)c(Cl)c2F)CC1,0.83%
21,COc1ccc(C(=O)NC2CCN(C(=S)NCCc3ccccc3)CC2)cc1,-3.89%
22,CCOC(=O)Cc1csc(SCc2cc(=O)oc3cc(O)ccc23)n1,-10.2%
23,COC(=O)Cc1ccc(OCC(=O)Nc2ccc(OC(F)(F)F)cc2)cc1,54.1% (active)
24,C=CCNC(=O)COC(=O)CNC(=O)c1cc(Cl)cc([N+](=O)[O-])c1,7.34%

row,SMILES,inhibition
1,N#Cc1ncc(C(F)(F)F)cc1Oc1cccnc1,-5.89%
2,C/C(=N/N1CCN(Cc2cccc3ccccc23)CC1)c1cccnc1,17.2%
3,Cc1cc(=O)oc2c1c(C)nn2-c1ccc(Cl)cc1,-5.67%
4,CCOc1ccc(-c2nnc(-c3ccco3)o2)cc1,2.35%
5,CN1CCN(/N=C/c2ccc(-c3ccc([N+](=O)[O-])cc3)o2)CC1,-3.39%
6,COC(=O)c1nc(NC(=O)c2ccc(C(C)(C)C)cc2)n[nH]1,-4.46%
7,CC(=O)N1CCc2cc(Br)cc(S(=O)(=O)CCC(=O)Nc3c(C)n(C)n(-c4ccccc4)c3=O)c21,-1.11%
8,Cc1cc(C)c2c(n1)nn1c(N3CCOCC3)cc(C)nc21,4.53%
9,O=C(CCC(=O)N1CCCC1)Nc1ccc([N+](=O)[O-])cc1,-1.46%
10,CC1CCCC(NC(=O)c2cccc(N3CCCC3=O)c2)C1C (stereo unspecified),-7.83%
11,Nn1cnnc1N/N=C/c1cc([N+](=O)[O-])c(Cl)cc1Cl,64.3% (active)
12,Cc1sc2c(c1C)c(=O)n(-c1ccccc1)c(=O)n2CC(=O)NCC1CCCO1 (stereo unspecified),-0.67%
13,COc1cc(/C=C/C(=O)OCC(=O)NC(=O)NCc2ccccc2)ccc1OCC#N,-1.09%
14,Cn1ncc2c(Nc3cccc4ccccc34)ncnc21,-6.4%
15,CNC(=S)NNC(=O)c1cccn(Cc2ccccc2)c1=O,-2.81%
16,CCOC(=O)c1nc(Nc2ccc(C(=O)OC)cc2)c2ccccc2n1,16.3%
17,COc1cccc(CNC(=O)CCC2CCCN(C(=O)c3ccoc3C)C2)c1 (stereo unspecified),-4.54%
18,O=C(O)C1CC(=O)N(Cc2cccnc2)C1 (stereo unspecified),-7.68%
19,CCOc1ccc(CN(Cc2ccco2)C(c2cccs2)c2nnnn2C(C)(C)C)cc1 (stereo unspecified),73% (active)
20,COC(=O)C(C)N=Cc1ccccc1 (stereo unspecified),-2.89%
21,Cn1c(N)c(C(=O)COC(=O)c2cnc(Cl)c(Cl)c2)c(=O)n(C)c1=O,-4.42%
22,CC(O)CNCCOc1cccc(Oc2ccccc2)c1 (stereo unspecified),95.9% (active)
23,O=C(O)c1cccc(NC(=O)c2cc(-c3cccc(Cl)c3)nc3ccccc23)c1,-4.68%
24,Cc1cccc(N(C(=O)Cc2cccs2)C(C(=O)NC2CCCC2)c2ccsc2)c1 (stereo unspecified),3.72%

row,SMILES,inhibition
1,Cc1ccccc1OCCC(=O)OCC(=O)NC(C)c1ccccc1 (stereo unspecified),1.48%
2,C=CCOC(=O)C1=C[C@@H](c2ccccc2)C[C@@H](OCc2ccc(CO)cc2)O1,13.8%
3,O=C(O)c1cnn2c(C(F)(F)F)cc(-c3ccccc3)nc12,-4.02%
4,COc1ccc(C2CC(c3cccs3)Nc3nnnn32)cc1 (stereo unspecified),-4.3%
5,O=C(CC(=O)Nc1ccc(Cl)c(Cl)c1)N/N=C/c1ccc(O)cc1,59.3% (active)
6,COc1cc(NC(=O)CSc2nnc3ccc(-c4ccncc4)nn23)cc(OC)c1,-2.79%
7,COc1cc(/C=C2/C(=O)ON=C2C)ccc1OCc1cccc(F)c1,53.5% (active)
8,COc1ccc(/C(=N\O)c2nccc3cc(OC)c(OC)cc23)cc1OC,3.01%
9,N/C(Cc1ccc([N+](=O)[O-])cc1)=N\OC(=O)C1CCCCC1,-4.63%
10,CSc1ncccc1C(=O)NC1CCCCCC1,-1.57%
11,Cc1cccc(NC(=S)NCc2ccc3[nH]c4c(c3c2)CCCC4)c1,11.1%
12,CCc1cccc(CC)c1NC(=S)NCc1ccc2[nH]c(C)cc2c1,94.4% (active)
13,CC1(C)CC(N(Cc2ccccc2)C(=O)Cc2ccccc2)CCO1 (stereo unspecified),3.41%
14,CCCC(c1nnnn1C(C)(C)C)N1CCN(Cc2ccccc2)CC1 (stereo unspecified),-6.34%
15,O=C(Nc1cn(-c2ccccc2)nc1-c1ccccc1)c1ccccc1,82.8% (active)
16,COCc1[nH]nc2c1C(C1C=CCCC1)C(C#N)=C(N)O2 (stereo unspecified),45.2%
17,NS(=O)(=O)c1ccc(NC(=S)NNC(=O)c2cccs2)cc1,-4.08%
18,CC(=O)Nc1ccc(NC(=O)C(C)n2c3ccccc3c3nc(=O)cc(C)n32)cc1 (stereo unspecified),2.66%
19,O=S(=O)(Cc1ccccc1)c1nc2ccccc2n1Cc1ccccn1,10.6%
20,Cc1ccc(Cl)cc1NC(=S)N(CCN(C)C)Cc1cccs1,18.3%
21,CSCCC(NC(=O)c1cc([N+](=O)[O-])cc([N+](=O)[O-])c1)c1nc2ccccc2[nH]1 (stereo unspecified),96.8% (active)
22,O=C(COC(=O)c1cc2c(s1)CCCC2)NCc1ccccc1Cl,-8.28%
23,CCn1c(CNS(=O)(=O)c2ccc(Cl)cc2)n[nH]c1=S,-0.27%
24,Cc1ccccc1NC(=O)c1ccccc1,-0.75%

row,SMILES,inhibition
1,COc1ccc(-c2nc3cnccn3c2NC(C)(C)CC(C)(C)C)cc1O,32.8%
2,Cc1ccc(NC(=O)CN2CCC3(O)CCCCC3C2c2ccc3c(c2)OCO3)c(C)c1 (stereo unspecified),89.1% (active)
3,COc1ccc(CNC2CCCCC2)cc1,72.3% (active)
4,O=C(NNC(=S)Nc1ccc(Br)cc1Cl)c1ccco1,0.76%
5,COc1ccc(-c2csc(Nc3ccc(O)cc3)n2)cc1,23%
6,CCOc1ccccc1Nc1nnc(SCC(=O)Nc2cc(C)on2)s1,4.84%
7,Cc1ccc(NC(=O)C(=O)NCc2ccco2)c(C)c1,-8.28%
8,CCCNC(=O)CN(Cc1ccccc1F)S(=O)(=O)c1ccc(C)cc1,100% (active)
9,CCOc1ccc(NC(=S)NC(=O)/C=C/c2ccc(OC)cc2)c([N+](=O)[O-])c1,-5.29%
10,c1coc(CNc2ncnc3ccccc23)c1,32.3%
11,Cc1ccc(C)c(NC(CC(=O)c2ccccc2)C(=O)OCC(=O)c2cccs2)c1 (stereo unspecified),17.1%
12,CCc1nnc(NS(=O)(=O)c2ccc(NC(=S)NC(=O)c3cccs3)cc2)s1,-1.21%
13,O=C(CC(=O)N/N=C\c1ccc(F)cc1)NCCc1ccccc1,-0.64%
14,Cc1cccc(C(=O)OCC(=O)NCC(C)C)c1O,-1.6%
15,Cc1cc(-c2nnc(CCC(=O)NC(c3ccccc3)c3ccccc3)o2)no1,5.43%
16,COc1cc(N2C(=O)c3ccccc3C2=O)c(Cl)cc1C(=O)OCC(=O)N1CCOCC1,16.7%
17,COc1ccc(/C=C/CN2CCCC(C(=O)c3cc(F)ccc3F)C2)cc1 (stereo unspecified),81.1% (active)
18,COc1ccccc1NC(=O)CCCc1c[nH]c2ccccc12,-1.94%
19,O=C(c1ccc(S(=O)(=O)N2CCOCC2)cc1)N1CCN(c2ccccc2)CC1,-2.9%
20,COc1ccc(/C=C/C2=CC(C)(C)NC(=S)N2)c(OC)c1,1.29%
21,Cc1cccc(Oc2c([N+](=O)[O-])c(=O)n(C)c3ccccc23)c1,-3.73%
22,Cc1ccc(NC(=O)C2(N3CCC3=O)CCCCC2)cc1,-5.4%
23,Cc1cc(C(=O)N/N=C/c2ccc(N3CCOCC3)cc2)c(C)o1,7.7%
24,CC1(C)C2CC=C(/C=N/NC(=O)c3ccc(Cl)cc3)C1C2 (stereo unspecified),96% (active)
